Assay outcomes from PubChem BioAssay.
Only some compounds are listed: those with a hit (about 1.4% of all), similar ones and a draw of the others.
VLA-4 inh: inhibition in a human VLA-4 binding assay; P13612; VLA-4 expressing cells, ligand binding flow cytometry; inhibition, % (about 7 µM as worked out from the volumes in the protocol); 0.2% of 330,000 active; AID 2557; in the data active = inhibition above about 50%
GRK2 aptamer HTS: human GRK2 inhibition via aptamer displacement; P25098; bead flow cytometry, FAM-aptamer displacement from GRK2; inhibition of aptamer binding, % at 10 µM; 0.59% of 330,000 active;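 active = inhibition of aptamer binding above 40%, roughly 3 SD of noise, on plates passing a quality check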;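 note: median bead fluorescence of bound FAM aptamer so fluorescent compounds give negative values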
A3A deaminase: human APOBEC3A DNA deaminase inhibition; P31941; 0.41% of 330,000 active; inhibition, % at 20 µM; recombinant A3A, FAM/TAMRA ssDNA deamination fluorescence;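 active = at least 40% inhibition at 20 µM here, with at most 30% in a related deaminase screen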;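 note: plate controls were A3A with DMSO for no effect and wells lacking A3A enzyme for full effect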
Target sequence (P31941 whole entry, looked up): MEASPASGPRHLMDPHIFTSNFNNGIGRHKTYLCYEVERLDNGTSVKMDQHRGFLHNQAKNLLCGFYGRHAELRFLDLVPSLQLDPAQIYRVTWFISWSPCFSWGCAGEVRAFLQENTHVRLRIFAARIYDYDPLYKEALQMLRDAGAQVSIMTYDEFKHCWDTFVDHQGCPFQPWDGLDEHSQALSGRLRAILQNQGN
A3G deaminase: blocks human APOBEC3G single-stranded DNA deamination | Q9HC16 | recombinant A3G, ssDNA deamination FAM/TAMRA fluorescence | inhibition, % at 20 µM | 0.28% of 330,000 active | AID 493012;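 active = inhibition of at least 40% at 20 µM, with no more than 30% in the related APOBEC3A deaminase screen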;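 note: plate controls were DMSO wells with A3G for no effect and wells lacking A3G enzyme for full effect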
Target sequence (Q9HC16 whole entry, looked up): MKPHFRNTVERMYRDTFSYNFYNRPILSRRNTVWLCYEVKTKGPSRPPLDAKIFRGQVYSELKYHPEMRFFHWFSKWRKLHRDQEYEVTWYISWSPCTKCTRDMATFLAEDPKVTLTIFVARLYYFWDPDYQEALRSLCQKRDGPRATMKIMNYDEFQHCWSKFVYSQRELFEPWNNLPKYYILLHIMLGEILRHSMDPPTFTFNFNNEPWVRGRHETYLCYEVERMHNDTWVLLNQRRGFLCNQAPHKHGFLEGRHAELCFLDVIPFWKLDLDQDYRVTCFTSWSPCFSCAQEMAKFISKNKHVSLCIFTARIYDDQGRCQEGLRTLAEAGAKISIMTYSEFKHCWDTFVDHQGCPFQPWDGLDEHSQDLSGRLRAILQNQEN
VLA-4 allo CP: human VLA-4 allosteric modulation in cherry picked compounds. inhibition, % at 6.7 µM. U937 cells, HUTS-21 LIBS mAb binding, flow cytometry; LDV ligand present at threefold Kd. AID 2813. 2% of 1,300 active. shares compounds with VLA-4 inh; in the data active = inhibition above about 40%;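 note: 0% = ligand without compound and 100% = no ligand background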
An asterisk follows results filed as active.

How did Cc1ccc(/C=N/NC(=O)CNC(=O)c2cccc([N+](=O)[O-])c2C)o1 do in these assays?
VLA-4 inh: 58*; GRK2 aptamer HTS: 3; A3A deaminase: 0; A3G deaminase: -3; VLA-4 allo CP: 5

Results for Cc1ccc(/C=C/C(=O)O)cc1S(=O)(=O)NCCO ?
VLA-4 inh: 14; GRK2 aptamer HTS: 3; A3A deaminase: 5; A3G deaminase: 3

Results for CCN1CCN(c2ccc(S(=O)(=O)N3CCOCC3)cc2NC(=O)/C=C/c2ccc(C)cc2)CC1 ?
VLA-4 inh: 9; GRK2 aptamer HTS: 0; A3A deaminase: 2; A3G deaminase: -1

What do the screens show for `Cc1ccc(NC(=O)CN2CCc3cc4c(cc3C2)OCCCO4)cc1`?
VLA-4 inh: 55*; GRK2 aptamer HTS: 2; A3A deaminase: -3; A3G deaminase: -8; VLA-4 allo CP: 3

What do the screens show for `O=C1Cc2cc(S(=O)(=O)N3CCNCC3)ccc2N1`?
VLA-4 inh: -7; GRK2 aptamer HTS: 0; A3A deaminase: 2; A3G deaminase: 10; VLA-4 allo CP: 6

Results for COC(=O)[C@]1(Cc2ccccc2)N[C@H](CN(C)C(=O)Nc2ccc(F)cc2)[C@@H]2C(=O)N(Cc3ccccc3)C(=O)[C@@H]21 ?
VLA-4 inh: 1; GRK2 aptamer HTS: 2; A3A deaminase: -4; A3G deaminase: -9; VLA-4 allo CP: 2

What do the screens show for `CC(C)N(CCNS(=O)(=O)c1ccc(Cl)cc1)C(C)C`?
VLA-4 inh: 6; GRK2 aptamer HTS: 1; A3A deaminase: 0; A3G deaminase: 0

What do the screens show for `O=c1c(C(c2ccc(O)cc2)c2c(O)nc3n(c2=O)CCCS3)c(O)nc2n1CCCS2`?
VLA-4 inh: 7; GRK2 aptamer HTS: 6; A3A deaminase: 25; A3G deaminase: 11

Results for O=c1cc(CN2CCN(CCO)CC2)c2cc3c(cc2o1)CCC3 ?
VLA-4 inh: 4; GRK2 aptamer HTS: 7; A3A deaminase: 0; A3G deaminase: 0

Results for Cc1cc(C(=O)NNC(=O)C2CCCC2)c(C)o1 ?
VLA-4 inh: 70*; GRK2 aptamer HTS: 0; A3A deaminase: 2; A3G deaminase: -1; VLA-4 allo CP: -4

Results for CCCn1c(N)c(C(=O)COC(=O)CNC(=O)c2ccc(C)c(C)c2)c(=O)n(C)c1=O ?
VLA-4 inh: 6; GRK2 aptamer HTS: 1; A3A deaminase: -5; A3G deaminase: -12

Results for O=C(Cn1c2ccc(F)cc2c2nc3n(c(=O)c21)CCS3)Nc1ccc(Cl)cc1F ?
VLA-4 inh: -1; GRK2 aptamer HTS: 0; A3A deaminase: -2; A3G deaminase: -8

How did COC(=O)c1c(NC(=O)C2c3ccccc3Oc3ccccc32)sc(C)c1C do in these assays?
VLA-4 inh: 10; GRK2 aptamer HTS: 0; A3A deaminase: -3; A3G deaminase: -8; VLA-4 allo CP: 8

Results for COc1ccccc1-c1sc2cc3c(cc2c1-c1ccc(OCCN2CCCCC2)cc1)OCO3 ?
VLA-4 inh: 33; GRK2 aptamer HTS: 0; A3A deaminase: 5; A3G deaminase: -1; VLA-4 allo CP: 18

How did O=NN(CCCl)C(=O)NCCCl do in these assays?
VLA-4 inh: 34; GRK2 aptamer HTS: 6; A3A deaminase: 1; A3G deaminase: -1

How did CN(C)c1ccc(C(=O)OCC(=O)Nc2ccc(S(N)(=O)=O)cc2)cc1 do in these assays?
VLA-4 inh: 1; GRK2 aptamer HTS: 3; A3A deaminase: 0; A3G deaminase: -6; VLA-4 allo CP: 2

Results for C[C@]12CC[C@@H]3c4ccc(OS(=O)(=O)O)cc4CC[C@H]3[C@@H]1CCC2=O ?
VLA-4 inh: 8; GRK2 aptamer HTS: 1; A3A deaminase: -2; A3G deaminase: -3

Results for COC(=O)c1c(NC(=O)c2ccco2)sc2c1CCC2 ?
VLA-4 inh: 92*; GRK2 aptamer HTS: 1; A3A deaminase: 0; A3G deaminase: 1; VLA-4 allo CP: -5

What do the screens show for `N=c1c(C(=O)NCc2ccc(F)cc2)cc2c(=O)n3ccccc3nc2n1CC1CCCO1` (stereo not drawn)?
VLA-4 inh: 89*; GRK2 aptamer HTS: 0; A3A deaminase: 1; A3G deaminase: -3; VLA-4 allo CP: 4

What do the screens show for `COc1ccccc1NC(=O)CCCCC(=O)Nc1ccccc1OC`?
VLA-4 inh: 4; GRK2 aptamer HTS: 0; A3A deaminase: -3; A3G deaminase: -3

Results for CCOc1ccc(C(=O)c2cc([N+](=O)[O-])ccc2N2CCOCC2)cc1 ?
VLA-4 inh: 51*; GRK2 aptamer HTS: 0; VLA-4 allo CP: 49*

How did CCOc1ccc(CNC(=O)c2ccc3nc(N4CCOCC4)sc3c2)cc1 do in these assays?
VLA-4 inh: 6; GRK2 aptamer HTS: 0; A3A deaminase: -2; A3G deaminase: -2; VLA-4 allo CP: 2

What do the screens show for `O=C(CS(=O)(=O)c1ccc(F)cc1)Nc1nccs1`?
VLA-4 inh: 17; GRK2 aptamer HTS: 0; A3A deaminase: 3; A3G deaminase: -6

What do the screens show for `CC1CCCC(C)N1C(=O)COC(=O)c1ccccc1O` (stereo not drawn)?
VLA-4 inh: -3; GRK2 aptamer HTS: 0; A3A deaminase: -2; A3G deaminase: -8; VLA-4 allo CP: 7

Results for CC[C@@]1(C(=O)OC)N[C@H](CN(C)S(=O)(=O)c2ccccc2)[C@@H]2C(=O)N(Cc3ccccc3)C(=O)[C@@H]21 ?
VLA-4 inh: -36; GRK2 aptamer HTS: 0; A3A deaminase: -4; A3G deaminase: -7

Results for O=C(Cn1c(=O)oc2ccccc21)Nc1ccc(S(=O)(=O)N2CCCCC2)cc1 ?
VLA-4 inh: 5; GRK2 aptamer HTS: 0; A3A deaminase: -6; A3G deaminase: -6

Results for CCOc1cc(CNCCCN2CCOCC2)cc(Br)c1OCc1ccccc1Cl ?
VLA-4 inh: 56*; GRK2 aptamer HTS: 0; A3A deaminase: 1; A3G deaminase: -4; VLA-4 allo CP: 26

How did Cc1cc(Cl)c(S(=O)(=O)N2CCCC2)cc1OCC(=O)NC1CCCCC1 do in these assays?
VLA-4 inh: 68*; GRK2 aptamer HTS: 1; A3A deaminase: -1; A3G deaminase: -1; VLA-4 allo CP: 6

What do the screens show for `Cc1ccc(Sc2c(C(=O)Nc3ccc(F)cc3F)c(C(F)(F)F)nn2C)cc1`?
VLA-4 inh: 24; GRK2 aptamer HTS: 0; A3A deaminase: -5; A3G deaminase: -5

Results for CN1CCN(c2nc(-c3ccccc3O)nc3ccccc23)CC1 ?
VLA-4 inh: 47; GRK2 aptamer HTS: 0; A3A deaminase: 0; A3G deaminase: -4; VLA-4 allo CP: 7

What do the screens show for `O=C(c1cccc(NC2=NC3CS(=O)(=O)CC3S2)c1)N1CCN(c2cccc(Cl)c2)CC1` (stereo not drawn)?
VLA-4 inh: 10; GRK2 aptamer HTS: 0; A3A deaminase: -5; A3G deaminase: -7; VLA-4 allo CP: inactive

How did COC/C=C/C1=CC2=CC(=O)C(C)(OC(=O)c3cnc4ccccc4n3)C(=O)C2=CN1C(CO)CO (stereo not drawn) do in these assays?
VLA-4 inh: 31; GRK2 aptamer HTS: 1; A3A deaminase: 0; A3G deaminase: -5
